Only some compounds are listed: those with a hit (about 1.6% of all), similar ones and a draw of the others.
KCNQ2 pot: enhances the rat KCNQ2 potassium channel. CHO-K1 KCNQ2, FluxOR thallium flux fluorescence; active compounds read high. O88943. B-score at 10 µM. hit rate 0.54% among 310,000;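 active = fluorescence ratio B-score at least 3 SD of library B-scores, with initial fluorescence B-score within 3 of them, cut at about 5.3 in these data; same plate scores as AID 2156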;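 also: B-score of peak minus minimum over baseline fluorescence ratio after K+ and Tl+ stimulus; positive B-score means potentiation of KCNQ2 with more thallium influx and brighter signal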
KCNQ2 inh: KCNQ2 (rat) channel inhibition | O88943 | CHO-K1 KCNQ2, FluxOR thallium flux, 20 min; active compounds read low | B-score at 10 µM | hit rate 1.1% among 310,000;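 active = fluorescence ratio B-score at most minus 3 library SDs, with starting brightness B-score within 2 library SDs, cut at about -5.5 in these data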
Kir21 confirm: confirmation of mouse Kir2.1 potassium channel inhibitors | hit rate 41% among 2,300 | Tl flux remaining, % of negative control (active compounds read low), % at 10 µM | Kir2.1-expressing cells, FluxOR thallium flux fluorescence; active compounds read low | AID 2032 | shares compounds with KCNQ2 pot;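 active = Primary-screen hit whose thallium flux fell at least 3 control SD below untreated wells in both duplicates, with normal baseline fluorescence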
Target sequence (P35561 whole entry, looked up): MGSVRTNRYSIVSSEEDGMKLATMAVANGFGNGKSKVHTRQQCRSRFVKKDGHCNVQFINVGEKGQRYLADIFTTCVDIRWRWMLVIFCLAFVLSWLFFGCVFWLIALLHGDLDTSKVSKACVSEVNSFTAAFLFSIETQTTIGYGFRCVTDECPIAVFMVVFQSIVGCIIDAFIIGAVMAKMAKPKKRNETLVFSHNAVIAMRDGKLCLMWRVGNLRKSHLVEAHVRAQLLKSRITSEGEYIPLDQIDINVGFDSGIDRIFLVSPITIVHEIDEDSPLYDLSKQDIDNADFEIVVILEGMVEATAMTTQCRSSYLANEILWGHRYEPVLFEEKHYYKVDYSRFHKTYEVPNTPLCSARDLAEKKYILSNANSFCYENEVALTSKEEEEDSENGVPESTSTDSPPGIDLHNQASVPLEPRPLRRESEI
HEK293 ctr: alters thallium flux in parental HEK293 cells, Kir2.1 counter-screen; hit rate 19% among 2,300; shares compounds with KCNQ2 pot; AID 2105; FluxOR signal as % of negative control (100 = no effect), % at 10 µM; FluxOR thallium flux fluorescence; 0% = unstimulated blank wells;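 active = dye signal at least 3 control SD above or below untreated wells in both duplicates, raw fluorescence within 3, either direction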;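 also: percent is based on the flux ratio of peak minus minimum fluorescence over baseline F0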
CHO-K1 Tl ctr: counter-screen for KCNQ2 potentiators: effect in parental CHO-K1 cells. activity increase over 3SD of controls, % at 10 µM. FluxOR thallium flux fluorescence; zero = vehicle mean+3SD, 100% = vehicle-minus-blank window. hit rate 43% among 1,200. shares compounds with KCNQ2 pot;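 active = signal rise of at least 3 SD above the untreated control mean, in both duplicate wells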;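 also: counter screen of KCNQ2 potentiator hits so any rise reflects channel-independent effects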
KCNQ1 sel pot: selectivity of KCNQ2 potentiators: effect on human KCNQ1; shares compounds with KCNQ2 pot; CHO KCNQ1 stable, FluxOR thallium flux fluorescence; beyond 3SD, as % of vehicle-control signal; activation over 3SD threshold, % at 10 µM; hit rate 28% among 1,200;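 active = fluorescence ratio rise of at least 3 SD of vehicle wells above their mean, in both replicate wells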
KCNQ2 pot confirm: rat KCNQ2 channel potentiator confirmation | CHO-KCNQ2 cells, FluxOR thallium flux fluorescence | potentiation, less the hit threshold, % at 10 µM | shares compounds with KCNQ2 pot | hit rate 68% among 1,200 | AID 2287;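 active = fluorescence ratio rising 3 SD or more over the vehicle control mean in both replicates, plus primary screen hit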;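 also: peak minus minimum thallium fluorescence divided by baseline after K/Tl stimulus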
Kir2-1 sel: selectivity of KCNQ2 potentiators: effect on mouse Kir2.1; shares compounds with KCNQ2 pot; HEK293 Kir2.1, FluxOR thallium flux fluorescence; activity over 3SD threshold, % at 10 µM; hit rate 2% among 1,200;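 active = fluorescence ratio rise of at least 3 SD above the vehicle-control mean, seen in both replicates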
KCNQ2 W236L MoA: potentiates the retigabine-insensitive rat KCNQ2 W236L mutant channel; shares compounds with KCNQ2 pot; CHO KCNQ2-W236L, automated patch clamp current; current increase over 3SD of negative controls (%), active compounds read high, % at 25 µM; hit rate 10% among 940;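 active = current increase at least 3 SD of the untreated controls above them in both duplicate recordings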
Each line names hits and unclear results; the compound was inactive in the other large screens (follow-up assays come after a bar, where shown).

CC(C)O/C(=N\S(=O)(=O)c1ccc(Cl)cc1)c1ccccc1	none (no result: KCNQ2 pot) | Kir21 confirm 65.5% | HEK293 ctr inactive
CCN(CC)CCCNc1ccc(-c2nnc(-c3ccc(OCC(C)C)cc3)o2)cn1	KCNQ2 inh -7.32 | Kir21 confirm 65.0% | HEK293 ctr inactive
Cc1ccc(S(=O)(=O)N2CCOc3ccccc32)c(C)c1NS(C)(=O)=O	none
C=CCOC(=O)C1=C(C)NC(SC)=C(C#N)C1c1ccc(OCC)cc1 (centres undefined)	none (no result: KCNQ2 pot)
O=C(O)c1cc(-c2cccnc2)nc2ccc(Br)cc12	none
COc1cc(C)c(S(=O)(=O)NOCc2ccccc2)c(C)c1C	none (no result: KCNQ2 pot) | Kir21 confirm inactive | HEK293 ctr inactive
Cc1ccc(NC(=O)COC(=O)C2CC2C)c(S(=O)(=O)N2CCCCC2)c1 (centres undefined)	KCNQ2 pot 5.3 | Kir21 confirm inactive | HEK293 ctr inactive | CHO-K1 Tl ctr inactive | KCNQ1 sel pot inactive | KCNQ2 pot confirm inactive | Kir2-1 sel inactive
COc1ccccc1CNCC(O)(c1ccc(Cl)cc1)c1ccc(Cl)cc1	none (no result: KCNQ2 pot)
COc1ccccc1Nc1nc(NCC2CCCO2)c2ccccc2n1 (centres undefined)	none (no result: KCNQ2 pot) | Kir21 confirm 28.5% | HEK293 ctr inactive
COc1ccccc1N=Nc1nc(-c2ccccc2)c(-c2ccccc2)[nH]1	none (no result: KCNQ2 pot)
O=C1CSC(c2ccccc2F)N1c1cc(Cl)ccc1O (centres undefined)	none | Kir21 confirm inactive | HEK293 ctr inactive
CC(C)CC(=O)/C(=C\c1ccc(Cl)cc1Cl)n1cncn1	KCNQ2 inh -5.6 | Kir21 confirm 44% | HEK293 ctr inactive
COc1ccc(NC(=O)CN(C)CC(=O)NCC(=O)Nc2ccc(F)cc2)cc1	none (no result: KCNQ2 pot)
NC(=O)C(c1ccc(Cl)cc1)c1ncc(C(F)(F)F)cc1Cl (centres undefined)	none
CCn1ncc([N+](=O)[O-])c1C(=O)Nc1c(C)cccc1C	KCNQ2 pot 13.8 | Kir21 confirm inactive | HEK293 ctr inactive | CHO-K1 Tl ctr inactive | KCNQ1 sel pot inactive | KCNQ2 pot confirm inactive | Kir2-1 sel inactive
Cc1ccccc1NC1=C/C(=N\S(=O)(=O)c2ccc(C(=O)O)cc2)c2ccccc2C1=O	KCNQ2 pot 7.23 | Kir21 confirm inactive | HEK293 ctr inactive | CHO-K1 Tl ctr inactive | KCNQ1 sel pot inactive | KCNQ2 pot confirm 8.9 | Kir2-1 sel inactive | KCNQ2 W236L MoA 15.6%
O=C(N/C=C/c1ccco1)Nc1cccc(Cl)c1	KCNQ2 pot 14 | Kir21 confirm inactive | HEK293 ctr inactive | CHO-K1 Tl ctr inactive | KCNQ1 sel pot inactive | KCNQ2 pot confirm 61 | Kir2-1 sel inactive | KCNQ2 W236L MoA inactive
Cc1ccc(C2C3=C(NCCN=C3c3ccccc3)C(=O)N2c2ccccc2)cc1 (centres undefined)	none (no result: KCNQ2 pot) | Kir21 confirm inactive | HEK293 ctr inactive
COCCNS(=O)(=O)c1ccc(C)c(C)c1C	none
CC(=O)Nc1ccc(NS(=O)(=O)c2ccc(C)cc2)c([N+](=O)[O-])c1	none (no result: KCNQ2 pot)
c1ccc(C2C/C(=N\N3CCOCC3)c3ccccc3O2)cc1 (centres undefined)	none (no result: KCNQ2 pot)
OC(CNCc1ccccc1)(c1ccccc1)c1ccccc1	none (no result: KCNQ2 pot)
COc1ccc(CNCC(O)(c2ccc(F)cc2)c2ccc(F)cc2)cc1	none (no result: KCNQ2 pot) | Kir21 confirm inactive | HEK293 ctr inactive
Cc1cc2oc(=O)cc(CN(C)Cc3cccc(F)c3)c2cc1C	none
COc1cc(OC)cc(C(=O)Nc2cccnc2)c1	none
O=C(O)c1ccc(S(=O)(=O)/N=C2\C=C(Nc3ccccc3F)C(=O)c3ccccc32)cc1	none
CNC(=S)N1CCc2cc(OC)c(OC)cc2C1	none (no result: KCNQ2 pot)
O=C1OC(c2cccc([N+](=O)[O-])c2)C2(CCCC2)C(=O)C12CCCCC2 (centres undefined)	none
COc1ccc(C2CC(=O)OC3=C2C(=O)CC(C)(C)C3)c(OC)c1 (centres undefined)	none
Clc1ccc(-c2nnc(-c3ccco3)nc2N2CCCCC2)cc1	none (no result: KCNQ2 pot)
CC(C)(C)OC1NS(=O)(=O)OCC1NCOC(Cl)(Cl)Cl (centres undefined)	none (no result: KCNQ2 pot)
Cc1ccc2c(CN3CCCCC3C)cc(=O)oc2c1 (centres undefined)	none
COc1ccc(CNCC(O)COc2ccc(C)cc2[N+](=O)[O-])cc1 (centres undefined)	none (no result: KCNQ2 pot) | Kir21 confirm 26.5% | HEK293 ctr inactive
CC(C)(C)NCCOCCOc1ccccc1-c1ccccc1	none
CCC(=O)OCc1c(C(F)(F)F)nn(C)c1Sc1ccc(Cl)cc1	none (no result: KCNQ2 pot)
O=C(Nc1ccc(F)cc1F)c1cccn1-c1ncc(C(F)(F)F)cc1Cl	none (no result: KCNQ2 pot)
CC(OC(=O)c1cc(Br)ccc1O)C(=O)NC1(C#N)CCCCC1 (centres undefined)	none (no result: KCNQ2 pot)
CC(CC(=O)NCc1ccc(Cl)cc1)c1ccccc1 (centres undefined)	KCNQ2 pot 5.9 | Kir21 confirm inactive | HEK293 ctr inactive | CHO-K1 Tl ctr inactive | KCNQ1 sel pot inactive | KCNQ2 pot confirm inactive | Kir2-1 sel inactive | KCNQ2 W236L MoA inactive
O=C1[C@H]2[C@H](ON3CCCC[C@H]23)C(=O)N1c1ccc(Cl)cc1	none (no result: KCNQ2 pot)
O=C(CSc1ccc(F)cc1)Nc1ccccc1N1CCOCC1	none (no result: KCNQ2 pot) | Kir21 confirm 38% | HEK293 ctr inactive
O=C1C(Cl)=C(Nc2ccccc2)C(=O)c2ccccc21	none (no result: KCNQ2 pot)
O=[N+]([O-])c1cc2cccnc2c2ncccc12	none (no result: KCNQ2 pot)
Cc1ccc2c(c1)C1(OCCCO1)C(=O)N2	none
CCC(CC)C(=O)c1c[nH]c(C(=O)OC)c1	none
CC(=O)N1N=C(c2ccccc2O)CC1c1cccs1 (centres undefined)	none
Cc1ccc(NC(=O)CN(C)CC(=O)NC2CCCc3ccccc32)cc1 (centres undefined)	none (no result: KCNQ2 pot)
O=C(NCCCN1CCOCC1)c1cc(-c2ccc3c(c2)OCO3)nc2ccccc12	none (no result: KCNQ2 pot)
CCOC(=O)c1c(-c2ccccc2)csc1NC(=O)CSc1nnc(C)s1	none (no result: KCNQ2 pot)
CC1OC(Oc2c(-c3cc(O)c(O)c(O)c3)oc3cc(O)cc(O)c3c2=O)C(O)C(O)C1O (centres undefined)	none (no result: KCNQ2 pot)
Cc1ccc(C2(O)CN(c3ccccc3)C3=[N+]2CCS3)cc1 (centres undefined)	none (no result: KCNQ2 pot)
CC1(C)CC(n2c(NCCO)nc3c(c2=O)C2(CCCC2)Cc2ccccc2-3)CCO1 (centres undefined)	none (no result: KCNQ2 pot)
CCCOC1CCCN(C(=O)c2cc(COc3ccc(F)c(F)c3)on2)C1 (centres undefined)	none
CC(C)[C@H](NC(=O)C1CC(=O)N(c2ccc3c(c2)OCCO3)C1)C(=O)NC1CCCC1 (some centres undefined)	none (no result: KCNQ2 pot)
CC(=O)N1CC(C)Sc2ccc(S(=O)(=O)NCc3ccccc3Cl)cc21 (centres undefined)	none (no result: KCNQ2 pot) | Kir21 confirm 75.0% | HEK293 ctr inactive
COc1cc(CNCCc2ccc(F)cc2)ccc1OCc1ccc(Cl)nc1	none (no result: KCNQ2 pot) | Kir21 confirm 32.5% | HEK293 ctr inactive
Cc1ccc(C(c2nnnn2Cc2ccccc2)N2CCN(Cc3ccccc3)CC2)cc1 (centres undefined)	none (no result: KCNQ2 pot)
CN(C)CCCNC(=O)c1ccccn1	none
O=C(COC(=O)c1cccc(Cl)c1)NCCN1C(=O)CSC1=O	none

Screening data as filed in PubChem BioAssay.
